Measured values from PubChem BioAssay (NCATS).
Records with an inconclusive call do not appear. Activity calls are given as the source filed them. Unless noted, the call rests on the fitted dose curve; in most records, active means well fitted curve in the direction sought with a large enough effect; inconclusive means small, poorly fitted or top-dose-only effect, or another doubt; inactive means no such curve, though single readings can be large; an effect the other way counts as inactive or inconclusive.

Columns and labels:
[1] = qHTS for compounds that reverse cellular toxicity of Amyloid beta (A-beta) peptide in yeast: LOPAC Validation Assay (AID 720559);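 further: plate controls were DMSO for no effect and equimolar ferric chloride plus clioquinol rescue for full effect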
In short: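 Rescue of A-beta toxicity was scored as yeast growth by 600 nm absorbance after 48 hr at 30 C with compound. Normalization used DMSO (negative) and equimolar ferric chloride plus clioquinol (positive).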

[2] = qHTS for Activators of Parkin Expression: LOPAC Validation Assay (NLuc Reporter) (AID 720572;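 further: 0% = DMSO and 100% = positive control compound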)
In short: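 Neuronal cells with a Parkin promoter-driven FLuc/NLuc coincidence reporter were treated 24 h at 37 C in 7-point dose response (LOPAC). NLuc luminescence read after FLuc; signals normalized to DMSO and positive control (100%).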

[3] = qHTS for Activators of Parkin Expression: LOPAC Validation Assay (FLuc Reporter) (AID 720573;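 further: 0% = DMSO and 100% = positive control compounds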)
In short: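 FLuc signal from Parkin-promoter coincidence reporter neuronal cells, normalized to DMSO and positive control (100%). Cells (1,500/well) pre-incubated 24 h, then exposed to LOPAC compounds in 7-point dose response for 24 h at 37 C, 5% CO2.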

[4] = target: T1, Hexokinase-4 (Homo sapiens) + Glucokinase regulatory protein (Homo sapiens) (UniProt P35557+Q14397); assay: qHTS assay for inhibitors of recombinant human GCK-GKRP interaction: Diaphorase-coupled assay (AID 743205)
T1 sequence (P35557 whole entry, looked up): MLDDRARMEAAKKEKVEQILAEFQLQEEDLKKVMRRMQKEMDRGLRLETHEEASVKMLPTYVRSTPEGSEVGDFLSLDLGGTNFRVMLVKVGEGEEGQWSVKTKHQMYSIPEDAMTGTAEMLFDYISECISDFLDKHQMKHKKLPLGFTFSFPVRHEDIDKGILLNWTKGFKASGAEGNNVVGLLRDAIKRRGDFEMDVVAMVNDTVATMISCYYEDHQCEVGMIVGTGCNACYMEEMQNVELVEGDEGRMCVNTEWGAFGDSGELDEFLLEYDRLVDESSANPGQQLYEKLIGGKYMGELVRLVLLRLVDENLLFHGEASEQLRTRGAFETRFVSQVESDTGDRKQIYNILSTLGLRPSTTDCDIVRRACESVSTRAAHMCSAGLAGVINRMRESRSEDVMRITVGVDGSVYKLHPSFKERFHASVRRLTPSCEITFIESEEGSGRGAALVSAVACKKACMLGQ
T1 sequence (Q14397 whole entry, looked up): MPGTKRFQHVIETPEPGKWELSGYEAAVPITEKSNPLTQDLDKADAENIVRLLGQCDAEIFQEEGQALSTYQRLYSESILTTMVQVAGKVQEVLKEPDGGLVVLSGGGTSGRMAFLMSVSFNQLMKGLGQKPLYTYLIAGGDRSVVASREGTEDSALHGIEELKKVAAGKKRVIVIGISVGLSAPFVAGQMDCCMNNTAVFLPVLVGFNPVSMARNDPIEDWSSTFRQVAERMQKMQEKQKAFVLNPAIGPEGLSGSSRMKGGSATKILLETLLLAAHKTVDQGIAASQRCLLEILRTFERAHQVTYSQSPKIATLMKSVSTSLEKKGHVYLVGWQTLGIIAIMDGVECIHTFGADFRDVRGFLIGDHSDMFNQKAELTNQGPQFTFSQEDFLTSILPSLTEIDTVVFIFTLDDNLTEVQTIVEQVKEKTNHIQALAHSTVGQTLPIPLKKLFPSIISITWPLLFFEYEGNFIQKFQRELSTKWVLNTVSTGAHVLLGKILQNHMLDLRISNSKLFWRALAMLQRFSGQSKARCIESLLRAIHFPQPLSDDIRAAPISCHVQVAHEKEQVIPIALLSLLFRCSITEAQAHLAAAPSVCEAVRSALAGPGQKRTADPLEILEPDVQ
In short: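 A kinetic fluorescence read (Ex 525/Em 590 nm, every minute for 30 minutes) tracked resorufin from a G6PDH-diaphorase coupled GCK reaction. It contained 10 nM GST-GCK, 10 nM FLAG-GKRP, 5 mM glucose, 0.4 mM ATP in Hepes pH 7.6. Normalized to with/without-enzyme DMSO controls.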

[5] = target: T1, Hexokinase-4 (Homo sapiens) + Glucokinase regulatory protein (Homo sapiens); assay: qHTS assay for inhibitors of recombinant human GCK-GKRP interaction: ADP-Glo assay (AID 743206);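 further: plate controls were DMSO plus enzyme for no effect and no enzyme for full effect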
In short: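 GST-GCK and FLAG-GKRP (15 nM each in the dispensed mix, with 2 uM S6P) react with 0.4 mM ATP and 5 mM glucose (final) in Hepes pH 7.6 for 60 min at room temperature. ADP is measured by ADP-Glo luminescence.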

[6] = target: T1, Hexokinase-4 (Homo sapiens) + Glucokinase regulatory protein (Homo sapiens); assay: qHTS assay for inhibitors of recombinant human GCK-GKRP interaction: HTRF assay (AID 743207);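 further: 0% = DMSO with GCK present and -100% = DMSO wells lacking GCK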
In short: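 After 60 min equilibration at room temperature with anti-FLAG XL665 and anti-GST antibodies, FRET ratio (665/615 nm, excitation 320 nm) was read. Proteins: GST-GCK and FLAG-GKRP, each 5 nM, plus 2 uM S6P, pH 7.1 buffer; GCK-free wells define minimum signal.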

[7] = qHTS assay for measurement of the activity of small molecule inhibitors on Zika virus induced Caspase-3 activity in human iPSC derived neural progenitor cells (hNPCs) (AID 1224857); further: % of control where 0% means no effect; nearly all actives have a fitted effect of over 65% in size
In short: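 Values are percent inhibition of virus-induced caspase-3/7 signal, scaled between uninfected cells and ZIKV-infected cells. Infection used 2 FFU/cell for 6 h after 1 h compound exposure.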

[8] = qHTS assay for small molecule agonists of the antioxidant response element (ARE) signaling pathway measured by Nrf2-dependant transcriptional activity (AID 720636; active means well fitted curve in the direction sought with a large enough effect in the repeat runs; an effect the other way counts as inactive or inconclusive;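 further: HepG2 cells with an ARE-driven luciferase reporter; % of control where 0% means no effect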)
In short: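 ONE-Glo luminescence, read 30 min after reagent addition at room temperature, reflected ARE reporter activity in HepG2 cells that had been incubated with compound for 16 hr at 37 C in 1% dialyzed FBS.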

[9] = qHTS assay for small molecule antagonists of the retinoid-related orphan receptor gamma (ROR-gamma) signaling pathway - cell viability counter screen (AID 720652; active means well fitted curve in the direction sought with a large enough effect in the repeat runs; an effect the other way counts as inactive or inconclusive;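 further: compound exposure lasted 16 hr before ATP read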; further: potency means the concentration at half of the fitted maximal effect)
In short: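 Cytotoxicity is quantified via intracellular ATP (CellTiter-Glo luminescence) in doxycycline-induced CHO ROR response element-luciferase reporter cells treated with compound for 16 hr at 37 C, 5% CO2.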

[10] = qHTS assay for small molecule agonists of the antioxidant response element (ARE) signaling pathway measured by Nrf2-dependant transcriptional activity - cell viability counter screen (AID 720653; active means well fitted curve in the direction sought with a large enough effect in the repeat runs; an effect the other way counts as inactive or inconclusive; further: on the % scale 0 is the no-effect control and ±100 the full control effect); conditions: ARE-bla HepG2 viability, CellTiter-Glo ATP luminescence, 16 h; max response: hits give low values
In short: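 ARE-bla HepG2 cells treated with compounds for 16 h at 37C; this counter screen measures viability as intracellular ATP by CellTiter-Glo luminescence after 30 min at room temperature.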

[11] = qHTS Assay for Identifying Gametocytocidal Compounds (AID 743244);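 further: on the % scale 0 is the no-effect control and ±100 the full control effect; actives lower the fluorescent signal which means gametocytes are killed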; conditions: P. falciparum 3D7 stage III-V gametocytes, alamarBlue, 72 h; max response: hits give low values
In short: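 Stage III–V gametocytes of P. falciparum 3D7 were seeded at 20,000 cells/well onto pre-dispensed compounds. After 72 h, 37 °C, 5% CO2, alamarBlue was added for another 24 h.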

[12] = qHTS assay for cell viability of HEK293 cells (AID 743288); conditions: ATP luminescence (CellTiter-Glo), 18 h; max response: hits give low values; further: on the % scale 0 is the no-effect control and ±100 the full control effect; nearly all actives have a fitted effect of over 50% in size
In short: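 Total intracellular ATP, measured with a luciferase-coupled reagent, indicates the number of viable HEK293 cells. Exposure to test chemicals lasts 18 h at 37 C in 1,536-well format at 2,000 cells/well.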

[13] = qHTS assay for cell viability of the p53RE-bla HCT-116 cell line (AID 743292); further: on the % scale 0 is the no-effect control and ±100 the full control effect; nearly all actives have a fitted effect of over 55% in size
In short: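 After plating at 4,000 cells per well and a 5 h rest at 37 C, HCT-116 cells carrying p53RE-bla received test chemicals in DMSO. Sixteen hours later at 37 C, CellTiter-Glo was added and luminescence recorded following 30 min at room temperature.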

Oc1ccc2c3c1O[C@H]1c4oc5ccccc5c4C[C@@]4(O)C(C2)N(CC2CC2)CCC314 (stereo not given in full)
inactive: outcome [1] | Potency [2] | outcome [3] | Potency [4] | outcome [5] | outcome [6] | Potency [7]

CC(N)c1cccc(Cl)c1Cl (stereo not given)
inactive: outcome [1] | Potency [2] | outcome [3] | Potency [4] | outcome [5] | outcome [6] | Potency [7]

CCS(=O)(=O)Nc1cccc(C(=C2CCCCC2)c2cnc[nH]2)c1
inactive: outcome [1] | Potency [2] | outcome [3] | Potency [4] | outcome [5] | outcome [6] | Potency [7]

OC1CCCCC1N1CCC(c2ccccc2)CC1 (stereo not given)
inactive: outcome [1] | Potency [2] | outcome [3] | Potency [4] | outcome [5] | outcome [6] | Potency [7]

CC(C)(O)[C@@H]1[C@H]2OC(=O)[C@@H]1[C@]1(O)C[C@H]3O[C@]34C(=O)O[C@H]2[C@]14C (tested in a mixture with another compound)
inactive: Potency [7]

NNC(N)=O
inactive: outcome [1] | Potency [2] | outcome [3] | Potency [8] | Potency [9] | max response [10] 4.7% | Potency [4] | outcome [5] | outcome [6] | max response [11] 14.6% | max response [12] -7.58% | Potency [13] | Potency [7]

CCNC(=O)[C@H]1O[C@@H](n2cnc3c(N)ncnc32)[C@H](O)C1O (stereo not given in full)
inactive: Potency [7]

O=C1C=CC(=O)C=C1
inactive: outcome [1] | Potency [2] | outcome [3] | Potency [8] | Potency [4] | outcome [5] | outcome [6] | max response [11] 4.21% | Potency [13] | Potency [7]
active: Potency [9] 26.6 µM

CCCN(CCC)[C@H]1CCc2c(F)ccc(O)c2C1
inactive: outcome [1] | Potency [2] | outcome [3] | Potency [4] | outcome [5] | outcome [6] | Potency [7]

Cc1c2ccncc2c(C)c2c1[nH]c1ccccc12
inactive: outcome [1] | Potency [2] | outcome [3] | Potency [4] | outcome [5] | outcome [6] | Potency [7]

O=C(NC1CN2CCC1CC2)c1cc2ccoc2cn1 (stereo not given)
inactive: Potency [7]

C[C@H]1C2Cc3ccc(O)cc3[C@@]1(C)CCN2CC1CC1
inactive: Potency [7]

Nc1ncnc2c1ncn2[C@@H]1O[C@H](COP(=O)(O)CP(=O)(O)OP(=O)(O)O)C(O)[C@H]1O (stereo not given in full)
inactive: Potency [7]

CCN(CC)c1ncnc2c1ncn2[C@@H]1O[C@H](COP(=O)(O)OP(=O)(O)C(Br)(Br)P(=O)(O)O)[C@@H](O)[C@H]1O
inactive: Potency [7]

CC1OC1P(=O)(O)O (stereo not given)
inactive: Potency [7]

Cc1o[nH]c(=O)c1CC(N)C(=O)O (stereo not given)
inactive: outcome [1] | Potency [2] | outcome [3] | Potency [4] | outcome [5] | outcome [6] | Potency [7]

CCCN(CCC)CCc1ccc(O)c(O)c1
inactive: outcome [1] | Potency [2] | outcome [3] | Potency [4] | outcome [5] | outcome [6] | Potency [7]

CN1CCc2cccc(Cl)c2CC1
inactive: outcome [1] | Potency [2] | outcome [3] | Potency [4] | outcome [5] | outcome [6] | Potency [7]

O=c1ccc2[nH]cc(C3=CCNCC3)c2[nH]1
inactive: Potency [7]

c1ccc2c(N3CCNCC3)cccc2c1
inactive: outcome [1] | Potency [2] | outcome [3] | Potency [4] | outcome [5] | outcome [6] | Potency [7]

NC(=O)c1cc(N2CC2)c([N+](=O)[O-])cc1[N+](=O)[O-]
inactive: outcome [1] | Potency [2] | outcome [3] | Potency [4] | outcome [5] | outcome [6] | Potency [7]

CCCN(CCC)[C@@H]1CCc2cccc(O)c2C1
inactive: outcome [1] | Potency [2] | outcome [3] | Potency [4] | outcome [5] | outcome [6] | Potency [7]

O=[N+]([O-])c1ccc2nc(N3CCNCC3)ccc2c1
inactive: outcome [1] | Potency [2] | outcome [3] | Potency [4] | outcome [5] | outcome [6] | Potency [7]

[Cl-].[Cl][Pt].[NH2-].[NH2-].c1ccncc1
inactive: Potency [7]

CN1CCC[C@@H]1Cc1c[nH]c2ccc(Nc3ncccc3[N+](=O)[O-])cc12
inactive: Potency [7]

Cc1cc([C@@H]2CCCN2C)on1
inactive: outcome [1] | Potency [2] | outcome [3] | Potency [4] | outcome [5] | outcome [6] | Potency [7]

N[C@@]1(C(=O)O)CC[C@@H](C(=O)O)C1
inactive: outcome [1] | Potency [2] | outcome [3] | Potency [4] | outcome [5] | outcome [6] | Potency [7]

CC(C)(C)OC(=O)NC1[C@H]2CNC[C@@H]12 (stereo not given in full)
inactive: Potency [7]

Nc1ccc(CCN2CCN(c3cccc(C(F)(F)F)c3)CC2)cc1
inactive: outcome [1] | Potency [2] | outcome [3] | Potency [4] | outcome [5] | outcome [6] | Potency [7]

NC(=O)COc1c(F)cc(SCCNS(=O)(=O)c2ccccc2)cc1F
inactive: outcome [1] | Potency [2] | outcome [3] | Potency [4] | outcome [5] | outcome [6] | Potency [7]

O=C1/C(=C/c2ccccc2)C[C@@]2(O)[C@H]3Cc4ccc(O)c5c4[C@@]2(CCN3CC2CC2)[C@H]1O5
inactive: Potency [7]
